Compound activity as filed in PubChem.
Hits are enriched below; roughly 3% of the tested compounds scored in any of these assays.
Wnt bcat act = activators of Wnt/beta-catenin signaling. Wnt/beta-catenin reporter cell assay, activator, plate reader. activation, % at 9.35 µM. 1.2% of 300,000 active; in the data active = activation above about 30%, passing the limit was not always enough; inconclusive = no clear call, values can overlap the other calls;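 also: 0% = neutral control wells and 100% = positive control wells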
Statin myotox sup = suppression of simvastatin myotoxicity; C2C12 myotubes + simvastatin, ATP luminescence, 48 h; scaled: DMSO 0, geranylgeraniol control 100; rescue of ATP level, % at 7.49 µM; 0.78% of 330,000 active;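 active = mean ATP rescue above about 67%, or every replicate alone reaching that limit, limit read from the data, passing the limit was not always enough; inconclusive = no clear call, values can overlap the other calls; inactive = mean under the limit and some replicate under it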;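 also: myotubes were challenged with 10 µM simvastatin during compound exposure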
esBAF inh = blocks esBAF chromatin remodeling in mouse ES cells; 2% of 350,000 active; Bmi1-luciferase knock-in reporter, 24 h; 100% = twice the neutral-well signal; reporter increase, % at 12.5 µM; AID 602393; in the data active = activation above about 40%; inconclusive = no clear call, values can overlap the other calls;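 also: 0% = median of the plate's neutral control wells and 100% = double that signal; a rise in the Bmi1 reporter signal indicates esBAF inhibition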
MITF TRPM1 HTS = activators of MITF-driven TRPM1 promoter activity in SK-MEL-5 cells. 0.75% of 300,000 active. SK-MEL-5 TRPM1-promoter luciferase, 24 h; % of positive control, neutral wells = 0. activation, % at 12.5 µM. AID 588334;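 active = mean activation of at least 80% with every replicate also reaching 80%; inconclusive = mean reaches 80% but some replicate falls short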;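 also: 0% = neutral control wells and 100% = parthenolide positive control wells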
Starred values were filed as active, the others as inactive; ? = inconclusive; . = no result shown.

SMILES	Wnt bcat act	Statin myotox sup	esBAF inh	MITF TRPM1 HTS
CC(C)(C)C(=O)Nc1nc2cc3c(cc2s1)OCO3	42*	-3	29	?
N#C/C(C(=O)NCc1ccco1)=C1/SC(Cc2ccc(Cl)cc2)C(=O)N1c1ccccc1 (stereo unspecified)	1	.	-1	.
CC(=O)N(C[C@@H]1N[C@@H](CO)[C@H]1c1ccc(-c2ccccc2)cc1)C(C)C	.	7	3	.
CCCN(C)C[C@H]1Oc2cc(C#CC3CCCC3)ccc2S(=O)(=O)N([C@H](C)CO)C[C@H]1C	.	-33	-4	.
O=C(NCC1CCCO1)c1ccc2[nH]c3c(c2c1)CCCC3 (stereo unspecified)	4	-33	45*	41
O=C(O)c1cc(N/N=C/c2cccc3ccccc23)ccc1Cl	27	1	80*	100*
COc1ccc(C2=NN(C(=O)c3ccncc3)C(c3ccccc3O)C2)cc1 (stereo unspecified)	2	14	20	21
C[C@@H]1CN([C@H](C)CO)S(=O)(=O)c2ccc(-c3cncnc3)cc2O[C@H]1CN(C)CC1CC1	.	-16	-11	.
COc1ccc(NC(=O)c2cc(-c3ccccc3Cl)on2)cc1	?	-10	63*	.
COC(=O)c1sc(NC(=O)c2ccco2)nc1C	.	-23	33	24
COc1ccc(C(=O)Nc2ccc(C3CC3(Cl)Cl)cc2)cc1 (stereo unspecified)	-1	4	91*	37
O=C(Nc1ccc(-c2csc(Nc3cccc(C(F)(F)F)c3)n2)cc1)c1ccccc1	-9	-5	0	-17
CCCC(=O)Nc1nc2ccc(OC)cc2s1	?	-12	58*	51
Cc1sc(NC(=S)NC(=O)c2cccs2)nc1-c1ccc(C(C)C)cc1	.	-5	-3	-4
CC(C)NC(=O)N(C)C[C@@H]1Oc2ccc(NC(=O)Nc3ccccc3)cc2CC(=O)N([C@@H](C)CO)C[C@H]1C	.	-1	1	.
CN(C)CC(=O)N[C@H]1CC[C@@H](CCNS(=O)(=O)c2ccccc2)O[C@@H]1CO	.	2	1	.
COc1ncnc2sc(-c3ccccc3)cc12	.	6	50*	74
CC(C)(C)NC(=O)c1ccccc1NC(=O)C1CCCO1 (stereo unspecified)	-1	.	.	4
Cc1nnc(NC(=O)C2CCCN(S(=O)(=O)Cc3ccccc3)C2)s1 (stereo unspecified)	.	120*	-5	-15
O=C(C[C@H]1C[C@@H]2c3cc(NC(=O)C4CCOCC4)ccc3O[C@@H]2[C@H](CO)O1)NCc1ccc(Oc2ccccc2)cc1	.	0	-3	.
Cc1csc2nc(CNC(=O)c3cccc(C(F)(F)F)c3)cn12	-2	109*	-9	-4
CCOc1ccc(N(CC(=O)NCc2ccco2)S(=O)(=O)c2ccc(OC)c(OC)c2)cc1	.	108*	6	3
COc1ccc(CN(C)C[C@H]2Oc3ccc(NC(=O)Nc4ccc5c(c4)OCO5)cc3C(=O)N([C@@H](C)CO)C[C@H]2C)cc1	.	-16	-2	.
COc1ccc(OC)c(C(=O)COC(=O)c2c(OC)cccc2OC)c1	.	58	-1	4
Cc1nc2nc(N)nc(OCc3ccccc3)c2nc1C	50*	.	.	.
SMILES	Wnt bcat act	Statin myotox sup	esBAF inh	MITF TRPM1 HTS
CCOC(=O)N1CCN(C(=O)c2ccc3nc(N4CCC(C)CC4)sc3c2)CC1	.	19	58*	11
COc1ccc(NC(=S)NCCC2=CCCCC2)cc1OC	-1	.	.	-6
O=C(Oc1ccc2ccc(O)cc2c1)c1ccccc1Cl	11	19	63*	.
Cc1cc(C)cc(Oc2coc3cc(OC(=O)c4cccnc4)ccc3c2=O)c1	-1	.	.	-2
C[C@@H]1CN([C@H](C)CO)C(=O)Cc2cc(NS(=O)(=O)c3ccc(F)cc3)ccc2O[C@H]1CN(C)Cc1ccc2c(c1)OCO2	.	?	6	.
O=C(O)COn1c(-c2ccc(Cl)cc2)nc2ccc(Cl)cc21	13	.	.	57
CN1c2ccc(-c3cccc(F)c3)cc2[C@H]2[C@H](CCN2C(=O)c2ccc3c(c2)OCO3)[C@H]1CO	.	55	-2	.
Cn1c(=O)c2cn(-c3ccccc3)cc2n(C)c1=O	-1	-7	4	22
COc1ccc(NC2CC(=O)N(C(C)C)C2=O)cc1 (stereo unspecified)	-2	8	60*	69
COc1cc(/C=C2\C(=O)N(CCC#N)N=C2C)ccc1OCC(=O)Nc1ccccc1	65*	.	.	5
Cc1noc(C)c1NC(=O)N(C)C[C@H]1Oc2c(NS(=O)(=O)c3cn(C)cn3)cccc2C(=O)N([C@@H](C)CO)C[C@H]1C	.	-10	-6	.
O=C(CSc1nc(-c2ccco2)cc(C(F)(F)F)n1)N1CCSCC1	-2	86*	3	-5
O=C(Nc1ccc(N2CCOCC2)c(Cl)c1)c1ccccc1F	.	-52	103*	?
C[C@@H]1CN([C@@H](C)CO)S(=O)(=O)c2ccc(/C=C/c3ccccc3)cc2O[C@H]1CN(C)C(=O)CN1CCOCC1	.	22	2	.
CN(C)c1ccc(C(=O)OCC(=O)N2CCCCCC2)cc1	-2	5	47*	64
Fc1cccc2sc(Nc3nnc(-c4ccco4)o3)nc12	38*	-9	14	30
COc1ccc(OC)c(NC(=O)COC(=O)c2n[nH]c3ccccc23)c1	-4	2	5	-18
CCCCCn1nc(C)c(/C=N/NC(=O)c2ccoc2C)c1C	.	-14	62*	51
CCCCCCCSc1nnc(-c2ccccc2N)c(=O)[nH]1	-1	-8	-5	7
NC(=O)c1cccc(S(=O)(=O)N2CCCCC2)c1	1	-1	1	-2
CC(=O)Nc1cccc(OCC(=O)Nc2ccccc2)c1	38*	-3	45*	.
CC(C=NNc1ccc([N+](=O)[O-])cn1)=Cc1ccccc1	64*	-1	-8	78
CC1CCN(c2ccc3c(c2)S(=O)(=O)c2ccccc2C3=O)CC1	52*	-14	53*	86*
CC(=O)c1c(C)[nH]c(C(=O)OCC(=O)NCc2cccs2)c1C	17	0	55*	19
C=CCOc1c(CNc2cccc(C(=O)O)c2)cccc1OCC	.	6	4	9
CO[C@@H]1CN(C)C(=O)c2ccc(NC(=O)C3CCCC3)cc2OC[C@@H](C)N(C(=O)c2ccccc2)C[C@H]1C	.	6	2	.
CC(OC(=O)/C(C#N)=C/c1ccc(N(C)C)cc1)C(=O)N(C)c1ccccc1 (stereo unspecified)	1	0	17	9
CC(C)(C)C(=O)Nc1ccc(N=Nc2ccccc2)cc1	-8	-23	-61	-19
Cc1ccc(N(CN2CCCC2=O)C(=O)c2ccc(C)c(C)c2)cc1	4	113*	15	-12
